D2 PAM-1: Beta-Arrestin HTS for Positive Allosteric Modulators of the Human D2 Dopamine Receptor: Potentiators | potentiation, % (no concentration beside the values) | DiscoveRx D2 beta-arrestin cells, luminescence, 90 min; 100% = 57 uM dopamine signal | 360,000 compounds, 0.23% hits | D(2) dopamine receptor (Homo sapiens), P14416; in the data active means potentiation above about 50%; inconclusive means mostly about 30% to 49%
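PathHunter D2 cells, attached overnight at 37 deg C, received compound in DMSO plus dopamine at EC20 (50 nM final) for 90 min at 37 deg C. Beta-arrestin recruitment was read as luminescence after 1 h with detection reagent at ambient temperature.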
D2 ag-1: Beta-Arrestin HTS for Positive Allosteric Modulators of the Human D2 Dopamine Receptor: Agonists. DiscoveRx PathHunter D2 beta-arrestin, luminescence, 90 min; 100% = 57 uM dopamine signal. activation, % (no concentration beside the values). 360,000 compounds, 0.084% hits; in the data active means activation above about 40%; inconclusive means between about 15% and that limit
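DiscoveRx PathHunter D2 beta-arrestin cells (2,100/well) attached overnight, then compound-stimulated 90 min at 37 C in HBSS/10 mM HEPES/0.1% Tween-20 buffer; beta-galactosidase complementation read by luminescence after 1 h at ambient temperature. Dopamine 57 uM final (EC100) as control.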
D2 ag-2: HTS Assay for Allosteric Agonists of the Human D2 Dopamine Receptor: Primary Screen for Agonists | activation, % at 2 µM | HEK293 T-REx D2 cells, calcium flux agonist mode | 340,000 compounds, 0.53% hits | AID 485358, 2010;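 active means activation over 3 SD above normal in the single-dose calcium agonist read, cut at about 30% in these data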; further: 0% is about no effect
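Agonism scored from kinetic calcium signal (1 read/sec, 180 s) following compound pin transfer, after a 10 s baseline. Cells: HEK293 Trex line expressing inducible D2 receptor coupled to calcium, dye-loaded after overnight culture at 30 C.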
D2 PAM-2: HTS Assay for Positive Allosteric Modulators of the Human D2 Dopamine Receptor: Primary Screen for Potentiators; potentiation, % at 10 µM; HEK293 T-REx D2, calcium flux, EC20 dopamine potentiation; 340,000 compounds, 0.34% hits;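 active means potentiation over 3 SD above the plate norm, cut at about 30% in these data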; further: 0% is about no effect
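Cells plated with tetracycline inducer and held overnight at 30 C; calcium dye loaded 30–90 min at room temperature; baseline taken, compound added and read 180 s; EC20 dopamine then added and read 180 s.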
D2 antagonist: HTS Assay for Allosteric Antagonists of the Human D2 Dopamine Receptor: Primary Screen for Antagonists. D(2) dopamine receptor (Homo sapiens), P14416. HEK293 TREx D2 cells, calcium flux, dopamine EC80. inhibition, % at 10 µM. 340,000 compounds, 2% hits; in the data active means inhibition above about 30%; inactive means below that, where a call was filed; further: 0% is about no effect
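HEK293 T-REx D2 cells, tet-induced, calcium dye no-wash. Cpd pintool add, 180 s kinetic, then EC80 DA, 180 s kinetic. Ca flux read.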
D3 arrestin ag: qHTS of D3 Dopamine Receptor Agonist: D3 Dopamine Receptor B-arrestin Agonist Confirmatory Assay. shares compounds with D2 ag-2. AID 720506, 2013. 2,300 compounds, 4% hits. DiscoveRx D3 beta-arrestin cells, luminescence, 90 min. Potency, µM (series often up to 76.9 µM), without a hit: top-dose activation, actives largely listed as activators;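 further: potency means the concentration at half of the fitted maximal effect; 100% = dopamine control response; nearly all actives have a fitted effect of over 70% in size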
Target sequence (P35462 whole entry, looked up): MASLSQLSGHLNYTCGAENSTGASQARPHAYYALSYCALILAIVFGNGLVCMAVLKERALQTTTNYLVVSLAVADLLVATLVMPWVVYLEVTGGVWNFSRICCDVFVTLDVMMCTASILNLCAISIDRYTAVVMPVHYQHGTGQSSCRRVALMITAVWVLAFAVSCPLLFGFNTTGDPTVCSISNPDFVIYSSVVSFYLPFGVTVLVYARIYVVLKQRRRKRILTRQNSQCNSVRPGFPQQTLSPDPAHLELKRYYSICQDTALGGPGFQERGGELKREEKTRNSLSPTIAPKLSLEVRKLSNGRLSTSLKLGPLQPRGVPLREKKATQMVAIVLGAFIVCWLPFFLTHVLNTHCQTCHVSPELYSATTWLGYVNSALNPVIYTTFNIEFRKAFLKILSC
D2 ag-3: qHTS of D3 Dopamine Receptor Agonist: D2 Dopamine Receptor B-arrestin Agonist Counterscreen; shares compounds with D2 ag-2; 2,300 compounds, 5.9% hits; Potency, µM (highest dose often 76.9 µM), for inactives: top-dose activation, usual class: activators; DiscoveRx PathHunter D2 beta-arrestin, luminescence, 90 min; response scale: percent relative to full dopamine signal; further: potency means the concentration at half of the fitted maximal effect; % of control where 0% means no effect; nearly all actives have a fitted effect of over 70% in size
* hit, by the source's call; ? = inconclusive; nt = not tested or not shown. Hits are enriched below; roughly 2.4% of the tested compounds scored in any of these assays. Unless noted, the call rests on the fitted dose curve; in most records, active means well fitted activation curve with a large enough effect; inconclusive means small, poorly fitted or top-dose-only effect; inactive means flat fitted curve, though single readings scatter.

SMILES	D2 PAM-1	D2 ag-1	D2 ag-2	D2 PAM-2	D2 antagonist	D3 arrestin ag	D2 ag-3
Cc1ccccc1C(=O)NNC(=O)c1cc(S(=O)(=O)N2CCOCC2)ccc1C	-3.8	-2.2	0.7	-1.8	17.1	-5.0%	-1.8%
COc1ccc(-c2nnc(SCCOc3ccccc3C)o2)cc1OC	nt	nt	-0.6	5.6	nt	nt	nt
CN(c1ccc(C(=O)NCc2ccccn2)cc1)S(=O)(=O)c1ccc(Cl)cc1	-9.5	-1.9	-0.1	2.3	-3.0	nt	nt
CC(C)C(=O)Nc1ccc2c(c1)nc(CCN1CCN(c3ccccc3)CC1)n2C	-8.7	-1.8	60.9*	-21.0	17.7	?	7.6%
O=C(CCN1CCN(c2ccccc2)CC1)Nc1ccc(OCc2ccccc2)cc1	-10.4	10.7	52.7*	-18.8	65.0*	?	?
CN(C)S(=O)(=O)c1ccc(NC(=O)CN2CCN(c3ccccn3)CC2)cc1	15.2	?	65.0*	-18.4	30.2*	1.41µM*	?
CCOc1ccc(CNC(=O)C2CCN(c3nnc(-n4c(C)ccc4C)s3)CC2)cc1	nt	nt	-0.1	nt	nt	nt	nt
CC[C@@]1(C(=O)OC)N[C@H](CN(C)S(=O)(=O)c2ccc(C(C)(C)C)cc2)[C@@H]2C(=O)N(C)C(=O)[C@@H]21	-1.4	-1.2	nt	nt	nt	nt	nt
OC(CN1CCN(c2ccccc2)CC1)Cn1c2ccccc2c2ccccc21 (stereo unspecified)	-29.3	-14.7	0.4	-13.9	-13.0	nt	nt
CCC(C)NC(=O)C1CCN(CCCc2ccccc2)CC1 (stereo unspecified)	-8.8	-4.1	50.8*	-17.7	-1.3	-3.8%	4.6%
S=c1[nH]nc(-c2ccccc2)n1/N=C/c1ccc(Cl)cc1	-16.7	7.9	-1.7	-1.1	-6.6	nt	nt
COc1ccc(/C=N/NC(=O)CCn2cnc3ccccc32)cc1	-1.5	-2.0	1.9	-7.7	3.6	-5.4%	-2.6%
COc1cccc(OC)c1OCC(O)CN1CCN(c2ccc(F)cc2)CC1 (stereo unspecified)	-25.4	4.2	55.6*	-30.9	73.0*	-10.1%	4.9%
Cc1ccc([N+](=O)[O-])c(OCCCN2CCC(Cc3ccccc3)CC2)c1	-8.2	1.9	nt	nt	nt	nt	nt
N#Cc1cccc(NC(=O)c2cncn2-c2ccccc2)c1	-1.5	0.7	nt	nt	nt	nt	nt
O=C(N/C(=C\c1ccc(Br)cc1)C(=O)N1CCOCC1)c1ccc(Br)o1	-12.2	-5.8	1.3	nt	2.6	nt	nt
COc1ccc(CCNC(=O)c2cc(C3CC3)on2)cc1OC	-3.0	-4.1	0.0	-1.0	-4.2	-10.0%	0.3%
CC(C)(C)NCC(O)COc1ccccc1C(C)(C)C (stereo unspecified)	-9.6	-1.7	0.6	-3.7	3.9	nt	nt
O=C(CN1CCN(c2ncccn2)CC1)NCc1ccccc1	-2.9	9.4	50.4*	-16.7	8.3	20.8%	16.1%
CC(=O)N(Cc1cccnc1)Cc1cc2ccccc2[nH]c1=O	-9.4	-0.8	-0.4	-7.6	-8.9	nt	nt
CC(C)(C)c1ccccc1OCC(O)CN1CCN(c2ccccn2)CC1 (stereo unspecified)	0.2	1.1	22.3	-15.6	62.4*	?	27.2%
COc1cc(CCC(C)NCc2ccccc2)ccc1O (stereo unspecified)	-12.4	?	79.3*	-34.7	74.9*	-3.9%	?
CCOC(=O)C1(CCOc2ccccc2)CCN(Cc2cccn2-c2ncccn2)CC1	-7.2	1.5	0.3	2.8	-7.5	-8.4%	2.9%
O=C(Nc1ccc(Cl)cc1C(F)(F)F)C(Sc1nnc(-c2cccs2)o1)c1ccccc1 (stereo unspecified)	-12.3	-2.9	1.5	-11.3	10.4	nt	nt
Cc1ccc(-n2c(N)cc(=O)nc2SCC(=O)N2CCN(c3ccccc3)CC2)cc1	-21.5	8.7	65.6*	-30.0	63.6*	-30.0%	8.5%
SMILES	D2 PAM-1	D2 ag-1	D2 ag-2	D2 PAM-2	D2 antagonist	D3 arrestin ag	D2 ag-3
Cc1c(CNCc2ccc(Cl)cc2)c(C(=O)O)c(C)n1Cc1ccc(F)cc1	nt	nt	-0.2	5.3	nt	nt	nt
CCOC(=O)C1CCCN(C(=O)C2CCN(S(=O)(=O)c3c(C)noc3/C=C/c3ccc(C)cc3)CC2)C1 (stereo unspecified)	nt	nt	1.3	7.0	nt	nt	nt
Clc1ccc(CN2CCN(c3ccccc3)CC2)cn1	11.0	?	74.1*	-21.8	89.9*	?	?
COCCC(=O)N1CCCC(C(=O)c2ccc(C(F)(F)F)cc2)C1 (stereo unspecified)	-0.2	-1.5	0.9	6.7	5.0	nt	nt
COc1ccc(-c2nc(CN3CCN(C(=O)c4ccco4)CC3)c(C)o2)c(OC)c1C	?	45.8*	102.4*	-24.2	92.2*	?	?
CN(CCNC(=O)c1ccc(CS(=O)(=O)c2c(Cl)cccc2Cl)o1)CCc1ccccc1	-30.5	-1.0	30.7*	-5.3	-0.3	2.6%	7.6%
Cn1c(CCN2CCN(c3ccccn3)CC2)nc2cc(NS(=O)(=O)c3ccc(Cl)cc3)ccc21	-21.7	13.5	0.2	-5.3	73.9*	15.9%	?
CC(=O)C(Cc1ccccc1)NC(=O)COC(=O)c1cc(S(=O)(=O)N2CCOCC2)ccc1F (stereo unspecified)	-6.0	0.4	nt	nt	nt	nt	nt
CC(NC(=O)c1ccc2c(c1)OCO2)C(c1cccs1)N1CCOCC1 (stereo unspecified)	-9.1	0.0	0.5	12.0	0.0	nt	nt
CCN(CCCNC(=O)c1nn(-c2ccc(C)cc2)c(=O)c2c1c1ccccc1n2C)c1ccccc1	nt	nt	-0.7	24.2	nt	nt	nt
N#C/C(=C\c1ccccc1C(F)(F)F)C(=O)Nc1ccccc1	6.6	1.1	0.4	5.9	-4.0	nt	nt
O=C(Nc1ccccc1C(F)(F)F)C(O)(c1ccccc1)C1CCCCC1 (stereo unspecified)	-9.8	-2.9	0.9	-8.1	2.9	-12.2%	-2.4%
CC(C)(C)C1CCC(N2CCN(c3ccccc3)CC2)CC1 (stereo unspecified)	-48.1	1.6	73.5*	-35.2	86.2*	5.1%	?
Cc1ccc(NNC(=O)c2cc(C)on2)c(C)c1	-2.1	2.1	1.1	7.3	-7.9	nt	nt
O=C(O)C1C2C=CC(C2)C1C(=O)NCCCc1ccccc1 (stereo unspecified)	-8.6	0.9	1.4	1.0	-25.6	nt	nt
N#Cc1sc2nc(C3CC3)cc(-c3ccccc3)c2c1N	-16.5	-2.7	-1.5	8.4	1.5	nt	nt
